From PubChem BioAssay AID743255 (National Center for Advancing Translational Sciences (NCATS), 2014)
Among all 390,000 compounds or so, about 910 (0.23%) were called active. About 5% were inconclusive and are not listed. The call rests on the fitted dose curve; in most records, active means well fitted inhibition curve with a large enough effect; inconclusive means small, poorly fitted or top-dose-only effect; inactive means no such curve, though single readings can be large or run the other way. The list comes from a sample in which actives are over-represented; it also holds similar structures and randomly drawn compounds. Entries that show only a call come without a potency.

Target: Ubiquitin carboxyl-terminal hydrolase 1 (Homo sapiens) (UniProt O94782)
Sequence (O94782 whole entry, looked up): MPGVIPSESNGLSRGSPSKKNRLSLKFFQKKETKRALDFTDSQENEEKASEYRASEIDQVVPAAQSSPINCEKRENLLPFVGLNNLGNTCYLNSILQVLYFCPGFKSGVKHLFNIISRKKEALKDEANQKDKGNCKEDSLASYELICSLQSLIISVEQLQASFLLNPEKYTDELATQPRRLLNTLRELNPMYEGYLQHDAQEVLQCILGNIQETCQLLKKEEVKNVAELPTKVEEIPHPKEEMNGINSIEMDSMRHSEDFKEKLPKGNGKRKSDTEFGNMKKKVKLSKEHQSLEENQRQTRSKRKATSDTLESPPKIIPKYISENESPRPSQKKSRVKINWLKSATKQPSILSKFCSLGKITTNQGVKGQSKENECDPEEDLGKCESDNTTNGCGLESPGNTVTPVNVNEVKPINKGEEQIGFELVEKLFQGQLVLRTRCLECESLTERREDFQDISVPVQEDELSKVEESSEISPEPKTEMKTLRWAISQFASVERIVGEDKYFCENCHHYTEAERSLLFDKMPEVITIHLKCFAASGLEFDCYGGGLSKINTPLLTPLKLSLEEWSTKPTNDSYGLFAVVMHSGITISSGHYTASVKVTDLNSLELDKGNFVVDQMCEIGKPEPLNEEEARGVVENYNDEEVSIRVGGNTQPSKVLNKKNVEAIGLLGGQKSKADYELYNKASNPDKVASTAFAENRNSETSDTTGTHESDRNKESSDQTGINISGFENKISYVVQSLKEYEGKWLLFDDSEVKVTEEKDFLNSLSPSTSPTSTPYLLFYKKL
Test: Inhibitors of USP1/UAF1: Primary Screen; further: nearly all actives have a fitted effect of over 60% in size
Conditions: recombinant USP1/UAF1, Ub-Rhodamine cleavage fluorescence; series mostly up to 57.1 µM
Source text: Deubiquitinating enzymes (DUBs) are a class of enzymes that can cleave isopeptide bond formed between the C-terminal carboxylate of ubiquitin and a lysine side-chain amino group on the target protein. Among them, ubiquitin specific proteases (USPs) constitute the largest DUB family. Human USPs are emerging as promising targets for pharmacological intervention because of their connection to a number of human diseases, including prostate, colon and breast cancer (1, 2), pediatric acute lymphoblastic leukemia (3), and familial cylindromatosis (4). The advantage of inhibiting USPs lies in the potential specificity of therapeutic intervention that can lead to better efficacy and reduce nonspecific side effects. In a collaboration between the University of Delaware and the NIH Chemical Genomics Center, a high-throughput screen assay was developed to screen for USP1/UAF1 inhibitors. This miniaturized assay has a fluorescent read-out and is used to screen the NIH Molecular Libraries Small Molecule Repository (MLSMR) in order to identify a small molecule that inhibits USP1. NIH Chemical Genomics Center [NCGC] NIH Molecular Libraries Probe Centers Network [MLPCN] MLPCN Grant: DA030552 Assay Submitter (PI): Zhihao Zhuang, University of Delaware 1. Priolo, C., et al. (2006) The isopeptidase USP2a protects human prostate cancer from apoptosis. Cancer Res 66, 8625-8632 2. Popov, N., et al. (2007) The ubiquitin-specific protease USP28 is required for MYC stability. Nat Cell Biol 9, 765-774 3. De Pitta, C., et al. (2005) A leukemia-enriched cDNA microarray platform identifies new transcripts with relevance to the biology of pediatric acute lymphoblastic leukemia. Haematologica 90, 890-898 4. Kovalenko, A., et al. (2003) The tumour suppressor CYLD negatively regulates NF-kappaB signalling by deubiquitination. Nature 424, 801-805
3 microliters of reagents (buffer in columns 3 and 4 as negative control and 1nM USP1/UAF1 complex in columns 1, 2, and 5-48) are dispensed into Greiner black solid bottom 1536-well assay plates. Compounds are then transferred via Kalypsys pin tool equipped with 1536-pin array (10nl slotted pins, V&P Scientific, San Diego, CA). Following an incubation step of 15 min at room temperature, 1ul of Ub-Rho substrate (150nM final concentration) is added to initiate the reaction. The plates are immediately centrifuged at 1000 rpm for 15 seconds, and subsequently transferred to a ViewLux high-throughput CCD imager (PerkinElmer) wherein kinetic measurements of fluorescence are acquired using 480 nm excitation/540 nm emission filter set (6 reads every 60 seconds, see Table 1). All reagents are diluted in an assay buffer consisting of 50mM HEPES (pH 7.8), 0.5mM EDTA, 0.1 mg/ml BSA, 1mM TCEP, and 0.01% Tween-20.
Potency means the concentration at half of the fitted maximal effect.

| Structure (SMILES) | Potency |
| --- | --- |
| C#CCOCCOCCOCCNc1nc(N2CCN(C(=O)C([C@@H](C)CC)n3cc(C(N)COC(=O)C(F)(F)F)nn3)CC2)nc(N2CCN(C(=O)[C@H](CCCCN)n3cc(C(N)CC(C)C)nn3)CC2)n1 (some centres not stated) | inactive |
| CCOC(=O)C1CCCN(C(=O)c2ccc3c(c2)sc2nc(-c4ccc(CC)cc4)cn23)C1 (configuration not stated) | inactive |
| Cc1c(NC(=O)Nc2ccc(F)c(Cl)c2)c(=O)n(-c2ccccc2)n1C | inactive |
| Cc1c(C(=O)N2CCCC2)oc2c1-c1nn(CC(=O)NCc3ccc(OC(C)C)cc3)cc1CC2 | inactive |
| C#CCOCCOCCOCCNc1nc(N2CCOCC2)nc(N2CCN(C(=O)[C@H](Cc3ccc(O)cc3)n3cc(CCO)nn3)CC2)n1 | inactive |
| COc1ccc(CCNC(=O)c2cc3cccc4c3n2CC(C)S4)c(OC)c1OC (configuration not stated) | inactive |
| O=[N+]([O-])c1ccc(C=Nc2ccc(Cl)cc2Cl)s1 | 28.2 µM (active) |
| CCN1C(=O)c2ccccc2S(=O)c2ccc(C(=O)NCc3ccc(F)cc3)cc21 (configuration not stated) | inactive |
| Cc1ccc(-c2cnc(NCc3ccc(C(C)C)cc3)n2C)cc1 | inactive |
| CCOc1cc(C(=O)NCCc2csc3nc(-c4ccc(C)cc4)nn23)cc(OCC)c1OCC | inactive |
| CCOC(=O)c1c(NC(C)=O)c2c3c(sc2n1Cc1c(C)cc(C)cc1C)CCCC3 | inactive |
| CCOc1ccccc1C(=O)NC1(C(F)(F)F)C(=O)Nc2c1c(=O)[nH]c(=O)n2-c1ccc(F)cc1 (configuration not stated) | inactive |
| COc1ccc(CCNC(=O)c2nn(C)c3c2CSc2ccccc2-3)cc1OC | inactive |
| Cc1ccc2c(c1)N(C(=O)Nc1ccc(Br)cc1F)CCO2 | inactive |
| Oc1c(C=Nc2cccc3nsnc23)ccc2ccccc12 | 25.1 µM (active) |
| CC1=C(C(=O)OCC(C)C)C(c2ccc(OCc3ccccc3)cc2)N2C(=O)CCSC2=N1 (configuration not stated) | inactive |
| COC(=O)c1cc(NC(=O)CCc2c(C)nc3c4c(C)cc(C)nc4nn3c2C)cc(C(=O)OC)c1 | inactive |
| COc1ccccc1NC(=O)c1sc2nc(C)c(C(=O)Nc3ccc(Cl)cc3)c(-c3ccc(Br)cc3)c2c1N | inactive |
| Cc1ccc(Cl)cc1N(C)C(=O)C1CCCN(c2ncnc3onc(-c4ccc(F)cc4)c23)C1 (configuration not stated) | inactive |

| Structure (SMILES) | Potency |
| --- | --- |
| CCOC(=O)c1c(NC(=O)/C=C/c2ccc(OC)cc2)sc2c1CCC(C)C2 (configuration not stated) | inactive |
| COc1ccc(-c2nc(Cn3c(=O)cc(C)c4c(C)nn(-c5ccccc5)c43)c(C)o2)c(OC)c1 | inactive |
| COc1ccc(OC)c2sc(N3CCN(C(=O)C4COc5ccccc5O4)CC3)nc12 (configuration not stated) | inactive |
| CCc1nc(-c2cc(S(=O)(=O)N3CCN(c4ccc(OC)cc4)CC3)ccc2OC)no1 | inactive |
| COc1cccc(C(=O)Nc2ccc3oc(-c4ccc5ccccc5c4)nc3c2)c1 | inactive |
| CCOC(=O)CNC(=O)c1cc2c(=O)n3cccc(C)c3nc2s1 | inactive |
| CCSc1nnc(NC(=O)c2cc(=O)c3cc(C)c(C)cc3o2)s1 | inactive |
| C#CCOCCOCCOCCNc1nc(N2CCN(C(=O)CCCCCCCCCCNC(=O)[C@H]([C@@H](C)CC)n3cc(CCCCN=C(N)N)nn3)CC2)nc(N2CCN(C(=O)CCCCCCCCCCNC(=O)[C@H](CO)n3cc(CCCSC)nn3)CC2)n1 | 28.2 µM (active) |
| COc1ccc(Cc2nc3ccc(C(=O)NCc4ccc(OC)cc4OC)cc3o2)cc1 | inactive |
| CCS(=O)(=O)c1nc(S(=O)(=O)c2ccc(C)cc2)c(NCc2ccc(Cl)cc2)s1 | inactive |
| Cc1ccc(OC(=O)CSc2nnc(-c3cccs3)o2)cc1 | inactive |
| CCCN(CCC)C(=O)C1CCCN(c2ncnc3c2nc2n3CCCCC2)C1 (configuration not stated) | inactive |
| COc1ccc(-n2c(=O)c3c(c4cc(OC)ccc4n3C)n(Cc3cccc(C)c3)c2=O)cc1 | inactive |
| COc1ccccc1NC(=O)c1cc(S(=O)(=O)NCCc2ccccc2)ccc1F | inactive |
| O=C(NCC(c1cccnc1)N1CCc2ccccc21)c1cccc(C(F)(F)F)c1 (configuration not stated) | inactive |
| COc1ccc(C(=O)c2oc3ccccc3c2NC(=O)COc2cccc(C)c2)cc1 | inactive |
| Cc1ccc(Cl)cc1N1CCN(C(=O)c2cccn3c(=O)c4cc(Cl)ccc4nc23)CC1 | inactive |
| CCCN(CCC)c1nc2c(C)cccn2c(=O)c1/C=C1/SC(=S)N(Cc2ccco2)C1=O | inactive |
| Cc1cccc(N2CCN(C(=O)CCSCc3ccccc3F)CC2)c1C | inactive |

| Structure (SMILES) | Potency |
| --- | --- |
| COc1cc(OC)c(OC)cc1/C=C/c1nc2ccccc2c(=O)n1-c1ccc(Br)c(C)c1 | inactive |
| CCCN1CCc2nc(N3CCN(C)CC3)ncc2C1 | inactive |
| COC(=O)c1ccc(NC(=O)c2cc(S(=O)(=O)N3CCC(C)CC3)cn2C)cc1 | inactive |
| COCCNC(=O)c1cc(-c2cccc(Cl)c2)on1 | inactive |
| Cc1ccccc1CNC(=O)CCc1cn(Cc2ccccc2C)c2ccccc12 | inactive |
| COc1ccc([N+](=O)[O-])cc1C1NN=C(c2cccc3ccccc23)S1 (configuration not stated) | inactive |
| Cc1cccc(N2CCN(C(=O)Cn3ncc4c5ccccc5n(C)c4c3=O)CC2C)c1 (configuration not stated) | inactive |
| COc1ccc(-n2nc(C(=O)NCCc3ccc(Cl)cc3)c3c4ccccc4n(C)c3c2=O)cc1Cl | inactive |
| O=C(/C=C/c1ccc(N2CCOCC2)cc1)c1ccccc1 | 25.1 µM (active) |
| CN(C)S(=O)(=O)c1ccc(C(=O)N(Cc2cccnc2)c2nc3c(F)cc(F)cc3s2)cc1 | inactive |
| CCN(Cc1ccccc1)C(=O)c1cn(-c2cccc(OC)c2)c(=O)c2ccccc12 | inactive |
| CCN(CC)CCCC(C)n1c2nc(=O)[nH]c(=O)c-2nc2cc(Cl)ccc21 (configuration not stated) | 25.1 µM (active) |
| Cc1ccc(CCNC(=O)c2nnc(Cc3cccc(F)c3)o2)cc1 | inactive |
| CC(C)n1cnc2c(NCc3ccccc3)cc(OCC3CCN(C)CC3)cc21 | 17.8 µM (active) |
| CCOc1ccc(CCNC(=O)c2cc3c(=O)n(C)c4ccccc4c3n2C)cc1 | inactive |
| O=C(CCl)N(Cc1cccc([N+](=O)[O-])c1)c1cccc(Cl)c1 | inactive |
| CC(=O)N(C1=C(Cl)C(=O)c2ccccc2C1=O)c1ccc(C(=O)O)cc1 | 14.1 µM (active) |
| O=C(CSCc1cnn(-c2ccccc2)c1-n1cccc1)NCc1ccccc1Br | inactive |
| COc1ccc2c(c1)Cc1sc(NC(=O)c3ccccc3Br)nc1-2 | 31.6 µM (active) |
